Source: PubChem BioAssay (several laboratories)
tim10-1 inh: inhibits growth of tim10-1 mutant yeast; S. cerevisiae tim10-1 ts strain growth, BacTiter-Glo, 24 h; inhibition, % at 20 µM; hit rate 2.2% among 330,000; AID 463190;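 active = inhibition of at least 40%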;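 note: mutant grown at 25 °C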
TIM10 inh: growth inhibitors of TIM10 yeast strain; S. cerevisiae TIM10 strain growth, BacTiter-Glo luminescence, 24 h; hit rate 1.4% among 330,000; inhibition, % at 10 µM;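 active = inhibition of 40% or more at the single tested concentration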;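 note: wild-type TIM10 isogenic control strain grown at permissive 25 °C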
tim23-1 inh: inhibits growth of tim23-1 mutant yeast; S. cerevisiae tim23-1 growth, BacTiter-Glo luminescence, 24 h; inhibition, % at 20 µM; hit rate 1.3% among 330,000; AID 463212;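 active = growth inhibition of the mutant yeast at or above 50%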;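 note: temperature-sensitive mutant grown at 25 °C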
PfHsp90 yeast 2: inhibits growth of yeast expressing Plasmodium falciparum Hsp90; S. cerevisiae expressing PfHsp90, BacTiter-Glo ATP, 48 h; yeast lacking PDR1 and PDR3 efflux regulators; inhibition, % at 9.4 µM; hit rate 0.32% among 310,000; AID 504621;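 active = every replicate shows inhibition above about 80%, whatever the replicate mean, limit read from the data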
SKKanGAS inh: SKKanGAS growth inhibition | inhibition, % at 7.5 µM | hit rate 1.3% among 300,000 | S. pyogenes SKKanGAS, kanamycin growth, BacTiter-Glo, 6 h;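 active = mean replicate score, as percent of positive control median, at least 50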;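 note: strain carries kanamycin resistance gene driven by streptokinase promoter and grows in 40 µg/ml kanamycin; loss of luminescence reflects streptokinase promoter inhibition or plain growth inhibition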
NALP3 yeast inh: blocks the NALP3 inflammasome reconstituted in yeast. hit rate 0.39% among 330,000. inhibition, % at 10 µM. AID 2825. Yeast reconstituted NLRP3/ASC/caspase-1, beta-gal luminescence, 24 h;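 active = inhibition of 50% or more; inactive = inhibition below 50%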
Each line names hits and unclear results; the compound was inactive in the other large screens. Sampled rows, rich in hits. Any-hit rate of the full collection: about 4.5%.

COc1cccc(N=Nc2c(C)[nH]n(-c3ccccc3)c2=O)c1	none
Cc1cccc(N=C2NN=C(c3c(C)[nH]c4ccccc34)CS2)c1	SKKanGAS inh 97.9
Cc1ccc(OCCNC(=O)C2CC(=O)N(Cc3ccccc3)C2)cc1 (stereo not given)	none (no result: SKKanGAS inh)
Cc1ccc(NC(=O)CN2C(=O)S/C(=C\c3cccn3-c3cccc(C(=O)O)c3)C2=O)c(C)c1	SKKanGAS inh 59
O=C1c2cc(Cl)ccc2-c2c(O)cc(Cl)cc21	PfHsp90 yeast 2 97 (no result: tim10-1 inh, TIM10 inh, tim23-1 inh, SKKanGAS inh, NALP3 yeast inh)
CCC(C)Sc1cc(C(F)(F)F)c(C(=O)Nc2ccc(Cl)cc2)cn1 (stereo not given)	SKKanGAS inh 70
CC[C@@]12C(=O)N(c3cccc(Br)c3)C(=O)N1[C@H](c1cccc(C)c1)[C@@H]1C(=O)N(Cc3ccccc3)C(=O)[C@@H]12	none
O=C(NCc1ccccc1)C(=O)Nc1nc(C23CC4CC(CC(C4)C2)C3)cs1	SKKanGAS inh 102
CC(=O)NC(CC(=O)OCC(=O)c1cc(C)ccc1C)c1ccccc1 (stereo not given)	none (no result: SKKanGAS inh)
O=C(c1cc(F)c(F)cc1Cl)N1CCN(CCc2ccccc2)CC1	none
O=C(/C=C/c1ccc(F)cc1)NC(=S)NNC(=O)[C@H]1C[C@@H]1c1ccccc1	SKKanGAS inh 85
O=C(Cn1ccccc1=S)c1ccc(Cl)c(Cl)c1	none (no result: PfHsp90 yeast 2)
CCCCC(=O)NC(=S)Nc1cccc(Cl)c1N1CCCCC1	none
CCOc1ccc(C(=O)CC(Sc2ccc(C)cc2)C(=O)O)cc1 (stereo not given)	none
CCc1nnc(NC(=O)CSc2nc(N)c(NC(=O)c3ccc(OC)cc3)c(=O)[nH]2)s1	none
Cc1cc(C)n(-c2nc(SCC(=O)Nc3nccs3)c3c4c(sc3n2)COC(C)(C)C4)n1	SKKanGAS inh 57.9
O=C(Nc1cc(S(=O)(=O)Nc2ccc(Cl)cc2)ccc1N1CCCCC1)c1ccc(F)cc1	SKKanGAS inh 55
OCCCn1c(C2CCCN2c2nc(-c3ccc(F)cc3)cs2)nc2cc(Cl)c(Cl)cc21 (stereo not given)	PfHsp90 yeast 2 106.8
CC(OC(=O)c1ccc(NC(=O)CC#N)cc1)C(=O)NC(=O)NC1CCCCC1 (stereo not given)	SKKanGAS inh 59
CCOC(=O)Cc1c(C)nc2c(-c3cccc(Br)c3)c[nH]n2c1=O	SKKanGAS inh 94.6
COc1cccc(/C=C/c2ccc3cccc(O)c3n2)c1OC	SKKanGAS inh 86.2
CCC1CCCCN1CCCNC(=O)c1ccc(CS(=O)(=O)c2ccccc2C)o1 (stereo not given)	none
On1ccccc1=S	PfHsp90 yeast 2 107 (no result: tim10-1 inh, TIM10 inh, tim23-1 inh, SKKanGAS inh, NALP3 yeast inh)
Cc1ccc(S(=O)(=O)N2CCCCC2C)cc1[N+](=O)[O-] (stereo not given)	none
O=C(NCc1ccc(F)cc1)C(=O)Nc1nc(C23CC4CC(CC(C4)C2)C3)cs1	SKKanGAS inh 109
COc1ccc(C(=O)NC(=S)NNC(=O)[C@H]2C[C@@H]2c2ccccc2)cc1OC	SKKanGAS inh 102
O=C(NN1CCOCC1)c1cc(-c2cccs2)nc2ccccc12	none
Cc1ccc(S(=O)(=O)Nc2nc3ccccc3nc2Nc2cccc(S(=O)(=O)N3CCCC3)c2)cc1	SKKanGAS inh 66
O=C1c2ccccc2C2=Nc3ccccc3SC(c3ccc(Cl)cc3)C12 (stereo not given)	SKKanGAS inh 78.3
COc1cccc(N=Nc2ccc3cccnc3c2O)c1	PfHsp90 yeast 2 104, SKKanGAS inh 118
CCSc1nc(-c2ccccc2)cc(=O)[nH]1	none (no result: SKKanGAS inh)
CCC(C)(C)C1CCC(NC(=O)N2CCN(c3ccccc3O)CC2)CC1 (stereo not given)	none
O=C(CNC(=S)N(Cc1ccccc1)Cc1ccccc1F)NCc1ccccc1	none
NCCS(=O)(=O)NC1CCCCC1	SKKanGAS inh 66.0
COc1ccc(N=Nc2ccc(O)c3ncccc23)cc1	PfHsp90 yeast 2 104, SKKanGAS inh 70
CCOCC(=O)Nc1nc2ccccc2s1	none
CC(C)OCc1ccc(C(=O)N2CCN(CC(=O)N3CCCC3)CC2)cc1	none (no result: SKKanGAS inh)
CC(=O)c1ccc(N2CCN(C(=S)NCc3ccco3)CC2)cc1	none
CCOc1ccc(OCCC(=O)OCC(=O)N2CCN(S(=O)(=O)c3ccc(C)cc3)CC2)cc1	none
O=c1cc(-c2ccccc2)nc2c(-c3ccccc3)c(C(F)(F)F)[nH]n12	SKKanGAS inh 56.0 (no result: PfHsp90 yeast 2)
